Results on five compounds are retold here after PubChem BioAssay (EPA / NIEHS).

SMILES strings stand for the structures. Records with an inconclusive call do not appear. Activity calls are given as the source filed them. How the source made its calls, unless noted: active means hit-call score of the fitted dose curve at least 0.9, where 1 is the maximum; inactive means score below 0.9.

The nature of assay [1]: ATG_CRE_CIS: Attagene CIS-FACTORIAL HepG2 Assay for human cAMP Responsive Element (CRE) binding protein 3 (AID 2282926). To be noted: HepG2 CRE cis-reporter, Attagene multiplexed mRNA; actives raise or lower the signal. The procedure, abridged: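 HepG2 cells transiently transfected with a multiplexed reporter library (CRE-driven unit among them) were dosed for 24 h. Reporter mRNA was quantified by RT-PCR, fluorescent labelling, HpaI digestion and capillary electrophoresis, with bidirectional fitting against DMSO baseline.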

The target in assay [2] is Aryl hydrocarbon receptor (Homo sapiens) (UniProt P35869). The experiment in a line: ATG_Ahr_CIS: Attagene CIS-FACTORIAL HepG2 Assay for human Aryl Hydrocarbon Receptor (Ahr) (AID 2282930). The following applies: HepG2 AhR cis-factorial reporter transcription; actives raise or lower the signal. An outline of the steps: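 HepG2 cells transiently transfected with cis-element-driven multiplexed reporter transcription units; endogenous transcription factor activity measured as reporter mRNA 24 h after dosing. RT-PCR, 6-FAM labelling, HpaI digestion, capillary electrophoresis; bidirectional fitting versus DMSO baseline.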

Assay [3] is described as follows: ATG_AP_1_CIS: Attagene CIS-FACTORIAL HepG2 Assay for human Activator Protein 1 (AP-1) (AID 2282931). The following applies: HepG2 Attagene cis-factorial AP-1 reporter mRNA; actives raise or lower the signal. An outline of the steps: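 HepG2, transient cis-reporter transfection; 24 h; readout RT-PCR/CE fluorescence; DMSO baseline, gain and loss fitted.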
Assay [4] in a line: ATG_Ets_CIS: Attagene CIS-FACTORIAL HepG2 Assay for human Erythroblast Transformation Specific (ETS) (AID 2282941). The following applies: HepG2 ETS cis-reporter transcription, actives raise or lower the signal. An outline of the steps: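 HepG2 cells transiently transfected with cis-promoter reporter transcription units were dosed for 24 h; reporter mRNA was measured by RT-PCR, 6-FAM primer extension, HpaI digestion and capillary electrophoresis, with bidirectional fitting against DMSO baseline.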

Assay [5] is described as follows: ATG_FoxO_CIS: Attagene CIS-FACTORIAL HepG2 Assay for human Forkhead box O (FoxO) (AID 2282943). To be noted: HepG2 Attagene cis-reporter, FoxO element, mRNA; actives raise or lower the signal. An outline of the steps:
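HepG2 cells transiently transfected with cis-promoter-driven multiple reporter transcription units; 24 h after chemical dosing, reporter mRNA quantified by RT-PCR, fluorescent primer extension, HpaI digestion and capillary electrophoresis. Bidirectional fitting versus DMSO baseline.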

Assay [6] in a line: ATG_GATA_CIS: Attagene CIS-FACTORIAL HepG2 Assay for human GATA Binding Protein (AID 2282944). The following applies: HepG2 GATA cis-element reporter, Attagene multiplex mRNA; actives raise or lower the signal. The procedure, abridged:
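After transfecting HepG2 cells with multiple cis-regulated reporter units, chemicals are dosed for 24 h; isolated RNA undergoes RT-PCR and fluorescent labeling before capillary electrophoresis, with activity expressed against DMSO.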

For assay [7], the target named is Hypoxia-inducible factor 1-alpha (Homo sapiens) (UniProt Q16665). The experiment in a line: ATG_HIF1a_CIS: Attagene CIS-FACTORIAL HepG2 Assay for human Hypoxia Inducible Factor 1 (HIF1A) (AID 2282951). The following applies: HepG2 Attagene cis-factorial HIF1a reporter transcription; actives raise or lower the signal. The procedure, abridged: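 After 24 h chemical exposure of reporter-transfected HepG2 cells, reporter cDNA was PCR-amplified, labelled by 6-FAM primer extension (2 min 95 C, 20 s 68 C, 10 min 72 C), HpaI-cut (2 h, 37 C) and analysed by CE.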

Assay [8] concerns the target Hepatocyte nuclear factor 6 (Homo sapiens) (UniProt Q9UBC0). The assay can be described thus: ATG_HNF6_CIS: Attagene CIS-FACTORIAL HepG2 Assay for human Hepatocyte Nuclear Factor 6 (HNF6) (AID 2282952). To be noted: HepG2 Attagene cis-factorial HNF6 reporter transcription; actives raise or lower the signal. An outline of the steps: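 HepG2 cells transiently transfected with cis-element-driven multiple reporter transcription units, dosed 24 h; reporter mRNA quantified by RT-PCR, FAM primer extension, HpaI digestion and capillary electrophoresis; bidirectional fit versus DMSO baseline.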

Assay [9] deals with Heat shock factor protein 1 (Homo sapiens) (UniProt Q00613). The experiment in a line: ATG_HSE_CIS: Attagene CIS-FACTORIAL HepG2 Assay for human Heat Shock Transcription Factor 1 (HSE) (AID 2282953). The following applies: HepG2 HSE cis-reporter, Attagene RNA transcription; actives raise or lower the signal. An outline of the steps:
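Endogenous transcription factor activity captured via cis-promoter reporter units transfected into HepG2; treatment lasted 24 h. Fluorescence intensity of reporter fragments analysed with bidirectional curve fitting, DMSO baseline.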

Assay [10] is described as follows: ATG_MRE_CIS: Attagene CIS-FACTORIAL HepG2 Assay for human Metal Responsive Element (MRE) (AID 2282954). The following applies: HepG2 MRE cis-reporter transcription, Attagene multiplex; actives raise or lower the signal. An outline of the steps:
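HepG2 cells transiently transfected with multiple cis-element reporter units measure endogenous MTF1-driven transcription. After 24 h compound exposure, reporter mRNA is quantified by RT-PCR with 6-FAM labelling, HpaI digestion and capillary electrophoresis; bidirectional fits versus DMSO.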

The target of assay [11] is Paired box protein Pax-6 (Homo sapiens) (UniProt P26367). The experiment in a line: ATG_Pax6_CIS: Attagene CIS-FACTORIAL HepG2 Assay for human Paired Box 6 (PAX6) (AID 2282956). To be noted: HepG2 CIS-FACTORIAL PAX6 reporter transcription, RNA readout; actives raise or lower the signal. The procedure, abridged: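 HepG2 cells transiently transfected with multiplexed cis-promoter reporter units (endogenous TF activity) were dosed for 24 h. Reporter mRNA was quantified by RT-PCR, 6-FAM labeling, HpaI digestion and capillary electrophoresis; bidirectional fitting versus DMSO baseline.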

Assay [12] can be described thus: ATG_VDRE_CIS: Attagene CIS-FACTORIAL HepG2 Assay for human Vitamin D Receptor Element (VDRE) (AID 2282968). The following applies: HepG2 VDRE cis-reporter transcription, actives raise or lower the signal. An outline of the steps:
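HepG2 cells transiently transfected with cis-element reporter units, dosed 24 h; reporter mRNA measured by RT-PCR, 6-FAM labeling, HpaI digestion and capillary electrophoresis. Activity fitted bidirectionally against DMSO baseline.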

The nature of assay [13]: ATG_NF_kB_CIS: Attagene CIS-FACTORIAL HepG2 Assay for human Nuclear Factor Kappa B (NF-kB) (AID 2282991). To be noted: HepG2 Attagene cis-factorial NF-kB reporter mRNA; actives raise or lower the signal. An outline of the steps: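 Fluorescence of labelled RT-PCR products separated by capillary electrophoresis gives reporter mRNA levels from transfected HepG2 cells exposed 24 h; values are fitted in both directions relative to DMSO.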

Assay [14] in a line: ATG_NRF2_ARE_CIS: Attagene CIS-FACTORIAL HepG2 Assay for human Nuclear Factor Erythroid 2 Related Factor 2 (NFR2) response to Antioxidant Response Elements (ARE) (AID 2282992). To be noted: HepG2 Attagene ARE/NRF2 reporter, transcription factor activity; actives raise or lower the signal. The procedure, abridged: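 HepG2 cells transiently transfected with multiplexed cis-regulated reporter transcription units measure endogenous transcription factor activity. Reporter mRNA at 24 h is quantified by RT-PCR, fluorescent labelling and capillary electrophoresis, with bidirectional fitting relative to DMSO.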

Assay [15] addresses Cellular tumor antigen p53 (Homo sapiens) (UniProt P04637). The experiment in a line: ATG_p53_CIS: Attagene CIS-FACTORIAL HepG2 Assay for human p53 Transcription Factor (AID 2282994). The following applies: HepG2 p53 cis-element reporter, Attagene mRNA; actives raise or lower the signal. The procedure, abridged: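 HepG2 cells transiently transfected with multiplexed cis-regulated reporter transcription units read endogenous TF activity. After 24 h compound exposure, reporter mRNA was quantified by RT-PCR, fluorescent labelling, HpaI digestion and capillary electrophoresis; bidirectional fits versus DMSO baseline.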

A short description of assay [16]: ATG_XTT_Cytotoxicity: Cytotoxicity Assessment in the Attagene TRANS-FACTORIAL HepG2 Assay (AID 2283584; active means hit-call score of the fitted dose curve at least 0.9, where 1 is the maximum). An outline of the steps:
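HepG2 human liver cells, transiently transfected with multiple GAL4-UAS reporter units, were dosed and read at 24 h by XTT as cell number. Loss of signal was fitted relative to DMSO negative control baseline.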

The nature of assay [17]: ATG_BRE_CIS: Attagene CIS-FACTORIAL HepG2 Assay for human Bone Morphogenetic Protein (BMP) Response Element (BRE) (AID 2282933). The following applies: HepG2 BMP response element reporter, Attagene transcription factor profiling; actives raise or lower the signal. An outline of the steps:
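Multiplexed cis-reporter assay, HepG2, 24 h exposure. mRNA from reporter units quantified via RT-PCR/CE; DMSO baseline; bidirectional curve fit.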

The target of assay [18] is Hepatocyte nuclear factor 3-beta (Homo sapiens) (UniProt Q9Y261). The experiment in a line: ATG_FoxA2_CIS: Attagene CIS-FACTORIAL HepG2 Assay for human Forkhead box A2 (FOXA2) (AID 2282942). The following applies: HepG2 cis-reporter transcription factor activity, 24 h; actives raise or lower the signal. The procedure, abridged:
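24 h dosing of HepG2 bearing cis-reporter constructs; mRNA readout by RT-PCR/CE fluorescence; bidirectional fit, DMSO baseline.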

Assay [19] in a line: ATG_SREBP_CIS: Attagene CIS-FACTORIAL HepG2 Assay for human Sterol Regulatory Element Binding (SREBP) (AID 2282962). To be noted: HepG2 Attagene cis-factorial SREBP reporter, mRNA; actives raise or lower the signal. The procedure, abridged:
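HepG2 cells transiently transfected with multiplexed cis-element reporter units report endogenous transcription factor activity. After 24 h of chemical exposure, reporter mRNA was quantified by RT-PCR, 6-FAM labelling, HpaI digestion and capillary electrophoresis; bidirectional fits used DMSO as baseline.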

Sequence of Heat shock factor protein 1 (Homo sapiens) (Q00613 whole entry, looked up, the tested form may be a part): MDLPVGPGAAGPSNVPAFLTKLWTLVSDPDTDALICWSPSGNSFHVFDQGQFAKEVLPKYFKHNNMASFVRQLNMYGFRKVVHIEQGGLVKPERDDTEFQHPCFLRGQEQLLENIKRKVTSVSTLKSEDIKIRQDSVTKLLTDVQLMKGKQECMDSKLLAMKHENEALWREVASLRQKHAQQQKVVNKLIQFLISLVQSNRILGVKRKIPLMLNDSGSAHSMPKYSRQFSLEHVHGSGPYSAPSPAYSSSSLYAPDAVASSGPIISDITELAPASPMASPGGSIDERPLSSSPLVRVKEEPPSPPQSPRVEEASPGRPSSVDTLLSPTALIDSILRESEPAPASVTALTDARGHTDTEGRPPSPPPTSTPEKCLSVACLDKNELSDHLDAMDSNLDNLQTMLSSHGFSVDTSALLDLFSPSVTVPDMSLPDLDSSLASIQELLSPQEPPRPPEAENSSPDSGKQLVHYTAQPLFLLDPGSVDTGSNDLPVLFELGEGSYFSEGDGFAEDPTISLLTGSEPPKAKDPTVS
Sequence of Cellular tumor antigen p53 (Homo sapiens) (P04637 whole entry, looked up): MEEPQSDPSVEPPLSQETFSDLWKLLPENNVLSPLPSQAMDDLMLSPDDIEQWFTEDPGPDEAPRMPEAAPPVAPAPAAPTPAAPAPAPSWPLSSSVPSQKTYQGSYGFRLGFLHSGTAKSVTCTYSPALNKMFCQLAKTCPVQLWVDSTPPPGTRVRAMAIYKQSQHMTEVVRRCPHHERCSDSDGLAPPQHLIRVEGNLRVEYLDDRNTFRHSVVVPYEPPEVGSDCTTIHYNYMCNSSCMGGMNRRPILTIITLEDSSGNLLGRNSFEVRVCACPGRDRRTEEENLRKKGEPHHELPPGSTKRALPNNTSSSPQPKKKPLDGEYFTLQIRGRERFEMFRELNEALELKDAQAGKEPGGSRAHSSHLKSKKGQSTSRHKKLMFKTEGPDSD
Sequence of Paired box protein Pax-6 (Homo sapiens) (P26367 whole entry, looked up): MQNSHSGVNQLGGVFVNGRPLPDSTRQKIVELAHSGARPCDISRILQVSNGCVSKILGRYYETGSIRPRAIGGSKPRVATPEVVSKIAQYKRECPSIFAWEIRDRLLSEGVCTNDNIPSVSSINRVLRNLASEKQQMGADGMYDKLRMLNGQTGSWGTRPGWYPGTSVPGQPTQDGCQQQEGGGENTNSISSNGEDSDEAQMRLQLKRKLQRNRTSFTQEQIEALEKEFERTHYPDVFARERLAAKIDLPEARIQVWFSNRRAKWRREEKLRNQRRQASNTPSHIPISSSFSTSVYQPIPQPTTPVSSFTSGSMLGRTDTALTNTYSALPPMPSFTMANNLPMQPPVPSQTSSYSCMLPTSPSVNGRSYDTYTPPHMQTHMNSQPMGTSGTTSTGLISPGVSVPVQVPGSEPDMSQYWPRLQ
Sequence of Hepatocyte nuclear factor 3-beta (Homo sapiens) (Q9Y261 whole entry, looked up): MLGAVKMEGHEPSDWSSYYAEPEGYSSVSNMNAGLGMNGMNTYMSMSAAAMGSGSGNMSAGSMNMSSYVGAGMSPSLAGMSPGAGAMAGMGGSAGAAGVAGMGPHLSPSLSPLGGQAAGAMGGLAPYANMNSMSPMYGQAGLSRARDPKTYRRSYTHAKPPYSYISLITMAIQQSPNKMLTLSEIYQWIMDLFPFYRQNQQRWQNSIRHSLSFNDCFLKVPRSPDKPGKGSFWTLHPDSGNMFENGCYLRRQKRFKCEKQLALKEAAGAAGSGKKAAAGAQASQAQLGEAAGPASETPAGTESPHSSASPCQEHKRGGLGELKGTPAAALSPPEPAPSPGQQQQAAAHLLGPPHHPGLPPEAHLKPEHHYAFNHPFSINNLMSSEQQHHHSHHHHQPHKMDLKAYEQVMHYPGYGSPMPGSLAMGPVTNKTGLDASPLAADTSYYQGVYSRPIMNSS
Sequence of Hypoxia-inducible factor 1-alpha (Homo sapiens) (Q16665 whole entry, looked up): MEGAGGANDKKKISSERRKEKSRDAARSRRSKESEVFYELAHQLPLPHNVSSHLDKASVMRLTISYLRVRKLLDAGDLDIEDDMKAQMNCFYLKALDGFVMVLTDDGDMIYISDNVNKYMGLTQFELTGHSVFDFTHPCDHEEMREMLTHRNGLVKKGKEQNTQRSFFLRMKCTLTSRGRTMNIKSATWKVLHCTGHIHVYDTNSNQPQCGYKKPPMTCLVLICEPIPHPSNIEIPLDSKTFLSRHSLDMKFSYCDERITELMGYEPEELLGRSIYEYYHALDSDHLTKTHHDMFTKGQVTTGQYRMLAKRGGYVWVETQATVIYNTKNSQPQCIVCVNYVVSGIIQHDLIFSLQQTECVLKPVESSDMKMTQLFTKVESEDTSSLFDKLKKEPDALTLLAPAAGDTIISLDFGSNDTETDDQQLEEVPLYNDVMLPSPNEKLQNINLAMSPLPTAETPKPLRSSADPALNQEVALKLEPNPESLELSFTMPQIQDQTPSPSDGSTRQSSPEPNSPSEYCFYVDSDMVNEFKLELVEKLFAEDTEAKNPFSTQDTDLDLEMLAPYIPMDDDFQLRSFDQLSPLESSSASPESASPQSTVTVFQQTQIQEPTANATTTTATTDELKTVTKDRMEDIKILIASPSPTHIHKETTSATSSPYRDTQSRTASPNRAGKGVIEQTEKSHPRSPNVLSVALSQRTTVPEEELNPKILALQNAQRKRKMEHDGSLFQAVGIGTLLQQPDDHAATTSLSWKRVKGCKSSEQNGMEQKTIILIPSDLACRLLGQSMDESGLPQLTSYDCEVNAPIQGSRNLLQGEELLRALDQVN
Sequence of Hepatocyte nuclear factor 6 (Homo sapiens) (Q9UBC0 whole entry, looked up): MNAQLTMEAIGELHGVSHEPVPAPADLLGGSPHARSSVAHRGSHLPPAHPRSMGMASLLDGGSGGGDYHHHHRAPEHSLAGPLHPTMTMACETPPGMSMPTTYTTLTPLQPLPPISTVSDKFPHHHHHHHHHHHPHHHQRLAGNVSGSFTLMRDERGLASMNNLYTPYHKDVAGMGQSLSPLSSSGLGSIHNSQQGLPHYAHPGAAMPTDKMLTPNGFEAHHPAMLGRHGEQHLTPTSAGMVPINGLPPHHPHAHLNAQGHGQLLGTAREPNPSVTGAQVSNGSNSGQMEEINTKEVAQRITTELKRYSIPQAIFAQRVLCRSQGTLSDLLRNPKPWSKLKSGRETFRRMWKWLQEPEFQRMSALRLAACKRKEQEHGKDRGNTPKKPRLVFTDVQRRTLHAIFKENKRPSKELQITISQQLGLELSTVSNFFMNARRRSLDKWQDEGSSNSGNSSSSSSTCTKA
Sequence of Aryl hydrocarbon receptor (Homo sapiens) (P35869 whole entry, looked up): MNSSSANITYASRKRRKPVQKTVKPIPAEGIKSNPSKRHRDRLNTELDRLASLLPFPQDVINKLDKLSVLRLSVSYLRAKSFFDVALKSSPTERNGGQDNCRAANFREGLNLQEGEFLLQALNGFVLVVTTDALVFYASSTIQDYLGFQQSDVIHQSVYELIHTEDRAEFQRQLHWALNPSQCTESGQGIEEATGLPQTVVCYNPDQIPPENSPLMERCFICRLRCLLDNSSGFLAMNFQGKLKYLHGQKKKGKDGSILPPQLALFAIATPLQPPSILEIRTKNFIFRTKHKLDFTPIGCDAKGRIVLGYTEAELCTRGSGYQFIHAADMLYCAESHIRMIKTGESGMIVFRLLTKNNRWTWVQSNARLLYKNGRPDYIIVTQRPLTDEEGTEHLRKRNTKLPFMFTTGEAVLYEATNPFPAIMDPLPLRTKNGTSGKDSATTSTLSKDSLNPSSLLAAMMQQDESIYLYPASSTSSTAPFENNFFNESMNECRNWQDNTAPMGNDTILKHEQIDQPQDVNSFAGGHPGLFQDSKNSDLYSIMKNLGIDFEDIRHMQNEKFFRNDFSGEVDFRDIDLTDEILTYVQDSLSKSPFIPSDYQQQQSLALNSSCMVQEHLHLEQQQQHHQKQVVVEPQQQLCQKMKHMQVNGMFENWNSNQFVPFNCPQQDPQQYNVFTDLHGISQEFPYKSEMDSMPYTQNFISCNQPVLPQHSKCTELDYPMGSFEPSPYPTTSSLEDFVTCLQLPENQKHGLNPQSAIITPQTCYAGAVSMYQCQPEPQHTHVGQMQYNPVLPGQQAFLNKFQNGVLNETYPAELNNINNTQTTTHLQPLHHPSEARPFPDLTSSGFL

A word on the AC50: it is the concentration giving half of the maximal activity seen. As for `CC(C)CCCCCCCOP(=O)(Oc1ccccc1)Oc1ccccc1`, the result in [1], in [2], in assay [4], in [5], in assay [6] and in assay [7] was inactive. The call in assay [8], in assay [9], in [10], in assay [11], in assay [13] and in [15] was inactive. Besides, the compound was classed as inactive in assay [16]. Moreover, the half-maximal activity concentration (AC50) in assay [3] is 33.3 µM (active); in [12], 1.66 µM (active); in assay [14] it was 19.5 µM (active).
For `C=CC(=O)OC`, the compound was classed as inactive in assay [1], in assay [2], in assay [3], in assay [17], in assay [4] and in assay [18]. Further, the compound was classed as inactive in assay [5], in [6], in [7], in assay [8], in assay [9] and in [10]. The outcome in [11], in assay [19], in assay [12], in assay [13], in assay [14] and in [15] was inactive. Also, the result in [16] was inactive.
Consider `COC(=O)c1ccccc1S(=O)(=O)NC(=O)Nc1nc(C)cc(C)n1`, for which the call in assay [1], in assay [2], in assay [3], in assay [17], in [18] and in [5] was inactive. For the same compound, the result in assay [7], in [8], in [10], in assay [19], in assay [12] and in [13] was inactive. Besides, the call in assay [14] was inactive.
On to `C=CCO`, for which the result in [1], in assay [2], in assay [3], in assay [17], in assay [4] and in [18] was inactive. In addition, the compound was classed as inactive in [5], in [7], in [8], in assay [11], in assay [13] and in [14]. Also, the compound was called inactive in assay [15] and in assay [16].
`O=C(O)CCCc1ccc(N(CCCl)CCCl)cc1`: the outcome in assay [1], in assay [2], in assay [17], in assay [18], in [5] and in [7] was inactive. For the same compound, the outcome in assay [8], in assay [9], in assay [11], in [12], in assay [13] and in assay [14] was inactive. Also, the compound was called inactive in assay [16]. Also, the AC50 in assay [15] was 54.7 µM (active).
